# Screens (PubChem BioAssay)
# Sfp PPTase inh = qHTS Assay for Inhibitors of Bacillus subtilis Sfp phosphopantetheinyl transferase (PPTase). 4'-phosphopantetheinyl transferase ffp (Bacillus subtilis), Q9F4F7. hit rate 3.5% among 310,000. Potency, µM, most hits filed as inhibitors. Biochemical Sfp PPTase activity, qHTS. AID 1490, 2009;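 also: the enzyme is Sfp with the accession as filed and its product quenches rhodamine fluorescence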
#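 Fluorescence-quenching assay with 15 nM Sfp, 5 uM rhodamine-CoA and 12.5 uM BHQ-2-labelled ybbR peptide in pH 7.6 Hepes/MgCl2 buffer. Enzyme was pre-incubated with compound for 15 min at room temperature. Rate was taken from the 30-min fluorescence change (525/598 nm).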
# JMJD2A Tudor inh = qHTS Assay for Inhibitors of JMJD2A-Tudor Domain; Lysine-specific demethylase 4A (Homo sapiens), O75164; AlphaScreen JMJD2A-Tudor / H3K4me3 peptide binding; Potency, µM (titrated, usually from 114 µM), actives largely listed as inhibitors; hit rate 4.4% among 390,000; AID 504339, 2011; also: nearly all actives have a fitted effect of over 50% in size
# G9a inh = qHTS Assay for Inhibitors of Histone Lysine Methyltransferase G9a. AID 504332, 2011. hit rate 8.8% among 350,000. Potency, µM (series often up to 102 µM), hits mostly inhibitors. G9a H3K9 monomethylation, AlphaScreen, 2 h. Histone-lysine N-methyltransferase EHMT2 (Homo sapiens), Q96KQ7; also: nearly all actives have a fitted effect of over 75% in size
# Target sequence (Q96KQ7 913-1193 limits assumed): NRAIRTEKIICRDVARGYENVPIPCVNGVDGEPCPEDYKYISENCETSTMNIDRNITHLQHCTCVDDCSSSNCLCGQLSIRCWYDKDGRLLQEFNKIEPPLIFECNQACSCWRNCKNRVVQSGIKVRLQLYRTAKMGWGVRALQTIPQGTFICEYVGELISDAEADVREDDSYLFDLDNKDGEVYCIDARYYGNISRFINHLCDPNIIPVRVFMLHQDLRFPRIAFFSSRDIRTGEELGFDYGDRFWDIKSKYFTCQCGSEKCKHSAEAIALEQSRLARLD
#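 Step 1: enzyme (final 20 nM) with compound, 15 min RT. Step 2: substrate peptide 500 nM and SAM 20 uM, 2 h RT. Step 3: anti-H3K9me1 antibody and AlphaScreen beads, 10 min, then plate read.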
# BAZ2B inh = qHTS Assay for Inhibitors of BAZ2B; Potency, µM (highest dose often 114 µM), actives largely listed as inhibitors; AlphaScreen BAZ2B-H3K14Ac peptide displacement; AID 504333, 2011; hit rate 4.4% among 360,000; also: nearly all actives have a fitted effect of over 60% in size
#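 Inhibition is scored as reduced AlphaScreen emission. The BAZ2B/b-H3(5-23)K14Ac complex (50 nM each) in PBS pH 7.4, 0.01% Tween-20 meets compound (up to 110 uM) for 30 min at RT before bead addition.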
# L3MBTL1 block = qHTS Assay for the Inhibitors of L3MBTL1 | Lethal(3)malignant brain tumor-like protein 1 (Homo sapiens), Q9Y468 | AlphaScreen L3MBTL1–H3K9me1 peptide binding | Potency, µM (series often up to 57.1 µM), most hits filed as inhibitors | hit rate 0.66% among 230,000 | AID 485360, 2010; also: nearly all actives have a fitted effect of over 60% in size
#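 Displacement of a biotinylated histone H3(1-15) peptide monomethylated at Lys9 (75 nM) from L3MBTL1 (50 nM) was measured by AlphaScreen after a 30 min room-temperature compound incubation; cefsulodin titration served as intraplate control.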
# HP1b chromo inh = HTS for Inhibitors of HP1-beta Chromodomain Interactions with Methylated Histone Tails; Chromobox protein homolog 1 (Homo sapiens), P83916; AlphaScreen HP1-beta / biotin-H3K9me3 peptide binding; Potency, µM (doses to about 114 µM), most hits filed as inhibitors; hit rate 0.56% among 390,000; AID 540317, 2011; also: nearly all actives have a fitted effect of over 70% in size
# Target sequence (P83916 whole entry, looked up): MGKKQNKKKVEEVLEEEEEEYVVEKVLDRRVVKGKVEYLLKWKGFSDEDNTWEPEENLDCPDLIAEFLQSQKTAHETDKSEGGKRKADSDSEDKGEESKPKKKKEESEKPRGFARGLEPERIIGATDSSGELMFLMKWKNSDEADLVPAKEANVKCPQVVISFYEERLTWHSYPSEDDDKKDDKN
#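 AlphaScreen: HP1-beta (50 nM) preformed 30 min with biotin-H3(1-18)K9me3 peptide (50 nM) in PBS pH 7.4, 0.01% Tween-20. Compound added for 30 min at RT, then streptavidin donor/nickel chelate acceptor beads (10 ug/mL) for 30 min.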
# Hits are given with their value; . = inactive; ? = inconclusive; / = no result given; ! = not active in a repeat; [ ] = dose if it differs, or a comment. A selection: hits, their analogues and other compounds. The true share with any hit is near 12%. Calls follow the shape of the dose curve; as a rule, active = well fitted curve in the direction sought with a large enough effect; inconclusive = small, poorly fitted or top-dose-only effect, or another doubt; inactive = no such curve, though single readings can be large; an effect the other way counts as inactive or inconclusive.
SMILES,Sfp PPTase inh,JMJD2A Tudor inh,G9a inh,BAZ2B inh,L3MBTL1 block,HP1b chromo inh
C=CCn1c(Cc2cccc3ccccc23)n[nH]c1=S,.,50µM,2.2µM,.,.,.
CSc1ccc(/C=N/n2c(C3CCCCC3)n[nH]c2=S)cc1,.,?,11µM,?,/,?
O=S(=O)(c1cc(O)ccc1O)c1cccc2c(S(=O)(=O)c3cc(O)ccc3O)cccc12,/,17.8µM,.[2.33 µM],11.2µM,3.16µM,15.8µM
S=c1[nH]nc(COc2ccc(Cl)cc2)n1C1CCCCC1,.,.,?,.,.,.
O=C(OC(c1ccccc1)c1nccc2ccccc12)c1cc([N+](=O)[O-])cc([N+](=O)[O-])c1 (configuration not stated),.,?,10µM,?,.,?
O=c1oc2ccc(Cl)cc2nc1/C=C(\O)c1cccs1,?,?,3.2µM,50µM,/,.
CC1=C(C(=O)Nc2ccccc2)C(c2cccn2C)n2ncnc2N1 (configuration not stated),/,.,.,.,/,.
COc1ccc(C)cc1NC(=O)c1c(C(=O)Nc2cccc(C)c2C)sc2nc(C)cc(=O)n12,/,.,.,.,/,.
CCOC(=O)c1ncc2[nH]c3cccc(OC(C)C)c3c2c1C,.,/,.,/,/,/
CC(=O)N1CCc2cc([N+](=O)[O-])ccc21,/,.,/,/,/,.
Cc1cc(NC(=O)CSc2c(C)[nH]c3ccccc23)no1,.,.,50.1µM,.,.,.
CC(=O)OCC(=O)Nc1ccc([N+](=O)[O-])cc1Cl,.,.,.[12.7 µM],.,.,.
Cc1cccc(N2CCn3c2nc2c3c(=O)n(C/C=C/c3ccccc3)c(=O)n2C)c1,/,.,?,?,/,.
O=C1OC(c2ccccc2)=C/C1=C/N1CCOCC1,20µM,.,8.9µM,.,.,.
O=C(N/N=C/c1ccccc1O)c1ccncc1,.,50.1µM,.,35.5µM,?,.
Cc1ccc(-c2noc(CN(C(=O)COc3cc(C)cc(C)c3C)C(C)C)n2)cc1,/,.,.,.,/,.
COc1cc(/C=C/c2nc3ccccc3s2)cc(OC)c1O,.,.,50µM,?,.,.
Cc1[nH]n(-c2ccccc2)c(=O)c1C(=O)c1ccc([N+](=O)[O-])cc1,.,.,50.1µM,.,.,.
COc1ccc(NC(=O)c2cc(-c3ccccc3F)no2)cc1,/,.,.,.,/,.
CCN(C(=O)c1cn(-c2ccc(OC)cc2)c(=O)c2ccccc12)c1cccc(Cl)c1,/,.,.,.,/,.
CCC(=O)N1CCc2cc(S(=O)(=O)NC(C(=O)NCCc3ccc(Cl)cc3)C(C)C)ccc21 (configuration not stated),/,.,.,/,/,.
Oc1ccc(N=C/C=C/c2cccc(Br)c2)cc1-c1nc2ccccc2s1,?,?,7.9µM,?,?,.
CN(C)c1ccc(CN(C(=O)COc2ccc(F)cc2)C2CCS(=O)(=O)C2)cc1 (configuration not stated),.,.,?,?,.,.
CCc1ccc(CNC(=O)c2cc3ccccn3n2)cc1,/,.,.,.,/,.
Cc1cc(-c2nnc(SCC(=O)Nc3nccs3)o2)no1,.,40µM,.[12.7 µM],20µM,/,.
SMILES,Sfp PPTase inh,JMJD2A Tudor inh,G9a inh,BAZ2B inh,L3MBTL1 block,HP1b chromo inh
CCc1nn(CC(=O)NCCc2ccc(OC)cc2OC)c(=O)c2cc3c(OC)cccc3n12,/,.,.,.,/,.
CCOC(=O)c1[nH]c(C)c(C(=O)c2ccc(C)cc2)c1C,.,?,.,.,/,.
CCC(CC)COC(=O)C(C#N)c1nc2ccccc2nc1N1CCN(CC)CC1 (configuration not stated),.,?,45µM,35µM,.,.
CCN(C(=O)COC(=O)c1cc(-c2ccc(C)o2)nc2ccccc12)C1CCS(=O)(=O)C1 (configuration not stated),20µM,89.1µM,2µM,.,.,.
CCc1ccc(C(=O)c2cn(CC(=O)Nc3ccc(OC)cc3)c3cc4c(cc3c2=O)OCCO4)cc1,/,.,.,.,/,.
CCOC(=O)C1=C(O)c2ccccc2C(=O)/C1=C\c1ccc(CC)cc1,2µM,22µM,5.6µM,20µM,?,.
COc1cccc([C@@H]2Oc3ccc(OC)cc3/C(=N/O[C@@H](C)CN3CCCCc4nc(C)c(C)cc43)[C@@H]2O)c1,.,/,/,/,/,/
COc1ccccc1CNC(=O)c1ccc(-c2ccccc2Cl)o1,?,.,28µM,?,.,.
Cc1cc(C)cc(NC(=O)c2ncn(-c3ccccc3)n2)c1,/,.,.,.,/,.
COC(=O)c1ccccc1N/C=C1\CCc2c(c(C)nn2-c2ccccn2)C1=O,44.7µM,.,?,.,.,.
O=c1c2sccc2n(Cc2cc(=O)n3cc(Cl)ccc3n2)c(=O)n1-c1ccccc1,/,.,.,.,/,.
Cc1cc2oc(C(=O)Nc3sc4c(c3C(=O)NCc3ccccc3)CCCC4)cc(=O)c2cc1C,/,.,.,.,/,.
CC(C)(O)/C=C1/Oc2ccccc2C1N1CCCCC1 (configuration not stated),.,.,50µM,.,.,.
Cc1cc(N2C(=O)C(O)=C(C(=O)c3ccco3)C2c2ccccc2F)no1 (configuration not stated),.,.,79.4µM,?,/,.
O=C(COc1coc(CN2CCc3ccccc32)cc1=O)N1CCCCC1,/,.,70.8µM,.,.,.
COCCCNC(=S)N/N=C/c1ccc(O)cc1O,.,50µM,.,6.3µM,?,.
c1ccc(Nc2cc(Nc3ccccc3)[nH]n2)cc1,.,?,?,45µM,.,.
CCOc1ccc(NC(=O)Cn2c(=O)n(CC(=O)NCCc3ccccc3)c(=O)c3sccc32)cc1,/,.,.,.,/,.
COc1ccc(CC(=O)NNC(=O)c2ccc(NC(C)=O)cc2)cc1,.,.,45µM,.,.,.
COc1ccccc1-c1nc(S(=O)(=O)c2ccccc2)c(N2CCC(C)CC2)o1,/,.,?,.,/,.
COc1cccc(/C=N/NC(=O)CCn2c3ccccc3c3ccccc32)c1,.,.,18µM,.,.,.
COc1ccccc1CNc1ncnc2cc(OC)c(OC)cc12,.,.,31.6µM,.,.,.
CCOC(=O)C1CCCN(Cc2nc(N)nc(Nc3ccccc3)n2)C1 (configuration not stated),.,56.2µM,.[12.7 µM],35.5µM,.,.
O=C(c1cnccn1)N1CCC[C@@]2(CCN(c3cccc(-c4ccccc4)c3)C2)C1,.,/,.[12.7 µM],/,/,/
CC(=O)Nc1cccc(/C(C)=N/NC(N)=S)c1,35.5µM,.,31.6µM,.,.,.
O=C1NC(=S)S/C1=C\c1cc2ccccc2nc1N1CCCCC1,.,45µM,.,.,.,.
